# High-throughput results (PubChem)
# FBPA coupling cs = qHTS Assay for Inhibitors of Fructose-1,6-bisphosphate Aldolase from Giardia Lamblia: Coupling assay counterscreen; coupling enzyme system counterscreen, AmpLite Red fluorescence; activity change, negative = inhibition, % at 58.2 µM, hits read low; actives 0.67% (n = 290,000); AID 2472, 2010; in the data active = activity change below about -30%; note: % is set by controls: 0 for no effect and ±100 for the full control effect
#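 Fluorescence at 525 nm excitation and 598 nm emission measured inhibition of the coupled detection system without aldolase. Compounds (at 57.5 uM final) were preincubated 10 min at room temperature with coupling enzyme reagent before a 20 min substrate/AmpLite Red step.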
# Tau fluor cs = Counterscreen qHTS for Inhibitors of Tau Fibril Formation, Fluorescence Polarization | tau K18 P301L Alexa594 fluorescence, heparin fibrillization | Potency, µM (series often up to 57.7 µM), for the others: top-dose activity change, negative = decrease | actives 0.93% (n = 280,000); note: potency is the fitted concentration of half-maximal effect; % is set by controls: 0 for no effect and ±100 for the full control effect; nearly all actives have a fitted effect of over 55% in size
#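 Human K18 P301L tau (15 uM unlabeled plus 0.24 uM Alexa 594-labeled, final) in 100 mM sodium acetate pH 7 was mixed with compound and 20 uM heparin and incubated 6 hr at 37 C.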
# JMJD2E inh = qHTS Assay for Inhibitors of Human Jumonji Domain Containing 2E (JMJD2E); Lysine-specific demethylase 4E (Homo sapiens), B2RXH2; actives 1.6% (n = 230,000); Potency, µM (series often up to 57.1 µM), for inactives: at the top dose activity change, negative = inhibition, actives largely listed as inhibitors; JMJD2E catalytic domain, FDH-coupled NADH fluorescence (FDH is formaldehyde dehydrogenase);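 note: potency is the fitted concentration of half-maximal effect; 0% = wells with enzyme and -100% = buffer wells without enzyme; nearly all actives have a fitted effect of over 50% in size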
# Tau fibril FP = qHTS for Inhibitors of Tau Fibril Formation, Fluorescence Polarization; actives 0.39% (n = 280,000); AID 1468, 2008; Potency, µM (titrated, usually from 57.7 µM), for the others: top-dose activity, negative = inhibition, usual class: inhibitors; Microtubule-associated protein tau (Homo sapiens), P10636; K18 P301L tau heparin fibrillization, Alexa594 FP, 6 h; note: potency is the fitted concentration of half-maximal effect; % is set by controls: 0 for no effect and ±100 for the full control effect; nearly all actives have a fitted effect of over 55% in size
#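 Quantitative HTS format: compounds meet 15 uM recombinant K18 P301L tau and Alexa 594-tau tracer in 100 mM sodium acetate pH 7; 20 uM heparin triggers fibrillization at 37 C over 6 hr; FP gives the signal.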
# Tau ThT inhib = qHTS for Inhibitors of Tau Fibril Formation, Thioflavin T Binding. Potency, µM (top dose mostly 57.4 µM), for inactives: top-dose activity, negative = inhibition, most hits filed as inhibitors. AID 1460, 2008. Microtubule-associated protein tau (Homo sapiens), P10636. actives 2.1% (n = 270,000). recombinant tau K18 P301L (four-repeat tau fragment), heparin-induced fibrillization, ThT fluorescence; note: potency is the fitted concentration of half-maximal effect; % is set by controls: 0 for no effect and ±100 for the full control effect; nearly all actives have a fitted effect of over 55% in size
#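 K18 P301L tau (15 uM + 0.24 uM Alexa 594-tagged), heparin 20 uM, NaOAc pH 7, 6 h 37 C; ThT 30 uM, 1 h RT, ex 450/em 510 nm.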
# Casp1 confirm = Confirmation Concentration-Response Assay for Allosteric/Competitive Inhibitors of Caspase-1 | shares compounds with FBPA coupling cs | purified caspase-1, fluorogenic substrate cleavage | Potency, µM (series often up to 57.5 µM), without a hit: at the top dose activity change, negative = inhibition, usual class: inhibitors | actives 20% (n = 60); active = well fitted inhibition curve with a large enough effect in the main read-out, with a control signal flat; inconclusive = small, poorly fitted or top-dose-only effect, or a change in a side signal; inactive = no such curve, though single readings can be large or run the other way
# Casp7 confirm = Confirmation Concentration-Response Assay for Allosteric/Competitive Inhibitors of Caspase-7. Potency, µM (doses to about 57.5 µM), for inactives: top-dose activity change, negative = inhibition, actives largely listed as inhibitors. shares compounds with FBPA coupling cs. AID 897, 2007. recombinant caspase-7, fluorogenic substrate cleavage. 60 tested, under 10 active; active = well fitted inhibition curve with a large enough effect in the main read-out, with a control signal flat, not every such curve was filed as active; inconclusive = small, poorly fitted or top-dose-only effect, or a change in a side signal; inactive = no such curve, though single readings can be large or run the other way
# CASP7 redox cys = Concentration-Response Counterscreen for Redox Active Inhibitors of Caspase-7: Cysteine; shares compounds with FBPA coupling cs; caspase-7 enzyme with cysteine, fluorogenic substrate, redox counterscreen; Potency, µM (doses to about 57.5 µM), for inactives: top-dose activity change, negative = inhibition, usual class: inhibitors; 60 tested, under 10 active; AID 908, 2007; active = well fitted inhibition curve with a large enough effect in the main read-out, with a control signal flat; inconclusive = small, poorly fitted or top-dose-only effect, or a change in a side signal; inactive = no such curve, though single readings can be large or run the other way
# CASP1 redox cys = Concentration-Response Counterscreen for Redox Active Inhibitors of Caspase-1: Cysteine; Potency, µM (series often up to 57.5 µM), for the others: at the highest dose activity change, negative = inhibition, actives largely listed as inhibitors; AID 929, 2007; 60 tested, under 10 active; recombinant caspase-1, fluorogenic substrate, cysteine buffer; shares compounds with FBPA coupling cs; active = well fitted inhibition curve with a large enough effect in the main read-out, with a control signal flat; inconclusive = small, poorly fitted or top-dose-only effect, or a change in a side signal; inactive = no such curve, though single readings can be large or run the other way
# Active calls of the source: *; ? = inconclusive; · = no result given; ! = a repeat was not active; [ ] = another dose, or the depositor's remark. Sampled rows, rich in hits. Any-hit rate of the full collection: about 3%. Unless noted, calls come from the whole dose curve; as a rule, active = well fitted curve in the direction sought with a large enough effect; inconclusive = small, poorly fitted or top-dose-only effect, or another doubt; inactive = no such curve, though single readings can be large; an effect the other way counts as inactive or inconclusive.
SMILES,FBPA coupling cs,Tau fluor cs,JMJD2E inh,Tau fibril FP,Tau ThT inhib,others
CCn1nc(-c2cccs2)nc2c(=O)n(C)c(=O)nc1-2,-69*,-22%,?,?,18µM*,Casp1 confirm=0.32µM*;Casp7 confirm=0.63µM*;CASP7 redox cys=-11%;CASP1 redox cys=-4%
O=C1NC(=O)N(c2ccc(F)cc2)C(=O)/C1=C/c1ccc(N2CCOCC2)cc1,-4,-14%,?,-6%,?,
CCN(C(=O)CN1CC=C(c2ccccc2)CC1)c1c(N)n(Cc2ccccc2)c(=O)[nH]c1=O,1,4%,-12%,1%,-7%,
O=C(c1ccc2nc(-c3ccco3)c(-c3ccco3)nc2c1)N1CCC2(CC1)OCCO2,-45*,?,?,20µM*,8.9µM*,
COc1cc(C(=O)N/N=C/c2ccc(OC(=O)N3CCOCC3)cc2)cc(OC)c1OC,5,3%,28µM*,2%,-18%,
O=C(O)c1cc[c]([Hg][Cl])cc1,·,-8%,?,-12%,?,Casp1 confirm=10µM*;Casp7 confirm=-14%;CASP7 redox cys=-25%;CASP1 redox cys=2.5µM*
CCOC(=O)c1cc(CC)sc1/N=C/c1c(O)[nH]c(=S)[nH]c1=O,-88*,-4%,2%,-16%,-17%,
C/C(O)=C1\C(=O)[C@@H]2[C@H]3c4c[nH]c5cccc(c45)C[C@H]3C(C)(C)N2C1=O,·,-18%,·,-2%,?,
CCOC(=O)Cn1cc([N+](=O)[O-])nc1[N+](=O)[O-],-39*,12%,-12%,1%,10%,
Nc1ncnc2c1ncn2[C@@H]1O[C@H](COP(=O)(O)OP(=O)(O)OP(=O)(O)O)[C@H]2OC3(O[C@H]21)C([N+](=O)[O-])=CC(=[N+]([O-])[O-])C=C3[N+](=O)[O-] (some centres undefined),11,8%,·,3%,?,
CC[n+]1c(-c2ccccc2)c2cc(N)ccc2c2ccc(N)cc21,-44*,?,?,11µM*,4µM*,
O=c1[nH]c(=S)n(-c2ccc(Cl)cc2)c(O)c1C=Nc1ccc(N2CCOCC2)cc1,-5,?,4%,-7%,25µM*,
CCC(C)N1C(=O)NC(=O)C2(Cc3c(ccc4ccccc34)N(C)C2)C1=O (centres undefined),-25,?,-27%,?,16µM*,
O=C(Nc1ccc(Br)cc1)c1cccc(S(=O)(=O)N2CCc3ccccc32)c1,·,?,·,?,10%,
CC(=O)C1=C(O)C2C3c4c[nH]c5cccc(c45)CC3C(C)(C)N2C1=O (centres undefined),1,-15%,?,-7%,-23%,
CS(=O)(=O)c1ncc(Cl)c(C(=O)Nc2c(C(=O)Nc3ccccc3)oc3ccccc23)n1,·,-28%,·,-7%,8.9µM*,
CC(C)=CCCC(C)C1CC[C@@]2(C)C3=C(CC[C@@]12C)C1(C)CCC(O)C(C)(C)C1CC3 (some centres undefined),1,-12%,-9%,-7%,?,
CC(=O)C(Sc1ncnc2c1nnn2-c1ccc(F)cc1)C(=O)N(C)C (centres undefined),-5,-15%,-20%,?,14µM*,
CC(C)(O)C1O[C@H]2CC[C@@]3(C)[C@@](O)(CC[C@H]4Cc5c([nH]c6ccccc56)[C@@]43C)C2=CC1=O (some centres undefined),·,16µM*[quencher],·,?,?,
CC[C@@H]1/C=C/C=C/C[C@H](C)[C@@H](O)[C@](C)(O)C(=O)[C@H](C)[C@@H](O)[C@H](C)C(=O)[C@H](C)[C@@H](O)[C@H](C)/C=C/C(=O)O[C@H]2[C@@H](C)[C@@H](CC1)O[C@@]1(CC[C@@H](C)[C@@H](C[C@H](C)O)O1)[C@@H]2C,·,-16%,·,-7%,?,
CC(=O)CC(c1ccccc1)c1c(O)c2cc(O)ccc2oc1=O (centres undefined),5,·,·,·,·,
CCOc1cc2[nH]c(=O)n(CCCC(=O)N3CCN(c4cccc(Cl)c4)CC3)c(=O)c2cc1OCC,·,-29%,·,11%,?,
COc1cc(NC(=O)c2cc3cc4ccc(C)cc4nc3o2)cc(OC)c1OC,·,-16%,·,-10%,?,
N#CC(c1ccccc1)N1CCOCC1 (centres undefined),-4,5%,-3%,1%,1%,
CCC(=O)OC1CCC2C3CCc4cc(O)ccc4C3CC[C@]12C (some centres undefined),-7,?,-17%,?,?,
SMILES,FBPA coupling cs,Tau fluor cs,JMJD2E inh,Tau fibril FP,Tau ThT inhib,others
COc1ccc(-n2c(-c3ccc(C)cc3)nc3ccccc3c2=O)cc1,1,-6%,-5%,5%,-9%,
COc1cccc(N2CCN(Cc3ccc(Cl)cc3)CC2)c1,-20,-17%,20µM*,0%,-12%,
O=P1(Oc2ccccc2)CC=CC(COCc2ccccc2)O1 (centres undefined),2,·,·,·,·,
CN1CCN(c2ccc([N+](=O)[O-])c(NCC3CCCO3)c2)CC1 (centres undefined),-31*,1%,-4%,8%,3%,
CCn1c(O)c(N=Nc2cccc(S(=O)(=O)N3CCOCC3)c2)c(=O)n(CC)c1=S,1,-21%,4%,3%,?,
O=C1NC(=O)N(c2ccccc2)C(=O)/C1=C/c1ccoc1,1,-5%,-6%,-9%,?,
CCN(CC)c1ccc(/C=C2\C(=O)NC(=S)N(C)C2=O)o1,1,-10%,0%,6%,14µM*,
CCCCn1c(NC(=O)c2ccco2)c(C(=O)OCC)c2nc3ccccc3nc21,-46*,-26%,?,16µM*,13µM*,
CC#C[C@]1(O)CC[C@H]2C3C=C(C)C4=CC(=O)C=C[C@]4(C)[C@H]3[C@@H](O)C[C@@]21C (some centres undefined),-8,·,·,·,·,
COc1ccc(N2C(=O)/C(=C/c3ccc(N(C)C)o3)C(=O)NC2=S)cc1,-1,·,·,·,·,
C[C@H]1CO1,1,·,·,·,·,
